# Test results from article PMC4336329 (PLoS ONE, 2015).
# About 14,000 (4.5%) of roughly 310,000 compounds showed an effect of 50% or more. Effects have a minus sign here. Many of the other results were omitted from the sample, so strong results are more common in it than they were.
# Biological target: human ether-à-go-go-related gene (hERG) potassium channel (human, UniProt Q12809)
# Assay: primary screen, population patch clamp on CHO cells stably expressing hERG; higher = less effect of the substance
# 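Further: peak tail current of the secondary pulse compared with the same well before compound.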
# Sequence of human ether-à-go-go-related gene (hERG) potassium channel (Q12809 whole entry, looked up): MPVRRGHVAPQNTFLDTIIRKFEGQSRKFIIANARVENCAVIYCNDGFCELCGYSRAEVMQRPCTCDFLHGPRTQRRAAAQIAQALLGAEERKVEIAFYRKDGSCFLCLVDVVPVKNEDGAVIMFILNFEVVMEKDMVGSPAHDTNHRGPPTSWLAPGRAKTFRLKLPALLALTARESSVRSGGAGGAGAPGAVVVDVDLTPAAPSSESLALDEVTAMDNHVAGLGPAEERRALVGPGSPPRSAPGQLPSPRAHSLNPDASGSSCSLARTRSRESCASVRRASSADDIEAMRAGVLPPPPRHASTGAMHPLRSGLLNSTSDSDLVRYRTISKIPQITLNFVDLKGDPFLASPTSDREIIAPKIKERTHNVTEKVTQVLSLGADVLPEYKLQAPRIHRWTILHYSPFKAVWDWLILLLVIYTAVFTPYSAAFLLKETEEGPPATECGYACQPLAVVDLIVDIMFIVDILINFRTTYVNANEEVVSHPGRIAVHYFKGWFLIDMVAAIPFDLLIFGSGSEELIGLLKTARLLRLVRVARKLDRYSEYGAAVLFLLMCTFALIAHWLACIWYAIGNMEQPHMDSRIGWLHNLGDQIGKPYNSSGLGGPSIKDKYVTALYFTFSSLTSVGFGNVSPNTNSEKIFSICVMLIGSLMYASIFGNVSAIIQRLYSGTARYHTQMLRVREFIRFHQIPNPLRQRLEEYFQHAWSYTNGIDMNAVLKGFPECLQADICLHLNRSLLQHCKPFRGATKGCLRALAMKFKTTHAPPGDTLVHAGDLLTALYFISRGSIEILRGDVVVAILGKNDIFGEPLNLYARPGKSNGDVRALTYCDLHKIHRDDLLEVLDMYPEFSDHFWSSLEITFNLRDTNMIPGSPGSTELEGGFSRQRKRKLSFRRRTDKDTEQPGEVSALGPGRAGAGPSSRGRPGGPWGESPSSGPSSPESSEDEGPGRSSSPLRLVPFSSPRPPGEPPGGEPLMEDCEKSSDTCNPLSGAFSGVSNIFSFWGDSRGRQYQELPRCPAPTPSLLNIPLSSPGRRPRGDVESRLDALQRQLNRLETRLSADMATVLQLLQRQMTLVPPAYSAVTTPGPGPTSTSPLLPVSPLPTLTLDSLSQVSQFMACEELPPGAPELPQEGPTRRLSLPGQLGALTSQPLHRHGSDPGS
row,Structure (SMILES),"hERG current change (%, negative = inhibition) at 10uM"
1,Cc1cc(C)c(S(=O)(=O)NC2CCN(Cc3ccccc3)CC2)c(C)c1.Cl,-47.6%
2,Nc1cc(C(=O)N2CCCC2)cc(C(=O)N2CCCC2)c1,11.9%
3,CS(=O)(=O)O.OC(CCN1CCCCC1)(c1ccccc1)c1ccccc1,-36.2%
4,CN(C)C(C)(C)C#CCC(c1ccccc1)c1ccccc1.Cl,-55.9%
5,COc1ccc(CN2CCN(c3ncccn3)CC2)c(C)c1C,-35.9%
6,COc1cccc(NC(=O)C2CC2)c1,2.97%
7,COc1ccc(-c2cc(=O)oc3cc(OC(C)C(=O)O)ccc23)cc1 (stereo not drawn),6.26%
8,Nc1nc2ccccc2n1CCOc1ccc(Cl)cc1,-51.1%
9,Cc1cc(OCC(=O)NCCCn2ccnc2)c2c(C)cc(=O)oc2c1,-22.5%
10,CN1CCN(Cc2nc3c(c(=O)n(C)c(=O)n3C)n2CCCc2ccccc2)CC1,-13.4%
11,Cc1nc(SCc2nc3ccccc3[nH]2)c2oc3ccccc3c2n1,1.04%
12,Oc1cccc(/C=N/c2c(-c3ccco3)nc3ccccn23)c1,6.9%
13,CCc1ccc(N(CC(=O)NCc2cccnc2)S(=O)(=O)c2ccccc2)cc1,-27%
14,COc1ccc(C(=O)N2CCC(N3CCN(c4ccccc4)CC3)CC2)cc1.O=C(O)C(=O)O,-57.6%
15,CCCCCCC1C(C#N)=C(N)OC2=C1C(=O)CC(C)(C)C2 (stereo not drawn),-0.43%
16,COc1ccc(C(=O)NC(C)c2ccc(-n3ccnc3)cc2)cc1[N+](=O)[O-] (stereo not drawn),-77.9%
17,COc1cc(C(=O)N2CCN(C(=O)c3cc(-c4ccccc4)n[nH]3)CC2)cc(OC)c1OC,-77.6%
18,COc1ccccc1C1c2ccc3ccccc3c2Oc2ncn(CCN(C)C)c(=N)c21 (stereo not drawn),-61.8%
19,O=C(C1=C(O)C(=O)N(CC2CCCO2)C1c1ccc(Cl)cc1Cl)c1ccco1 (stereo not drawn),18.5%
20,Cc1cc2cc(CNC(=O)c3ccc4c(c3)OCO4)ccc2[nH]1,-1.85%

row,Structure (SMILES),"hERG current change (%, negative = inhibition) at 10uM"
1,Cc1cc(C)cc(Oc2ccc(-c3nnc(-c4ccccc4)o3)cc2[N+](=O)[O-])c1,7.94%
2,O=C(CN1CCN(S(=O)(=O)N2CCCCC2)CC1)Nc1ccc(Br)cc1,-78.2%
3,O=C(CNS(=O)(=O)c1ccccc1)NCC(=O)OCc1ccc(C(=O)c2ccccc2)cc1,-61.6%
4,COc1cc(C(=O)Nc2ccc3c(c2)Cc2ccccc2-3)cc(OC)c1OC,0.538%
5,CCOc1ccc(OCC)c(NC(=O)C2CCN(S(=O)(=O)c3cccnc3)CC2)c1,-29.9%
6,Cc1ccc(NCc2nnc(SCC(=O)NCc3ccco3)n2CC2CCCO2)cc1Cl (stereo not drawn),-7.7%
7,Cc1cccc(C)c1C(=NCCN(C)C)c1ccccc1.Cl,-41.3%
8,NS(=O)(=O)c1ccc(CCNC(=O)CN2C(=O)c3ccccc3S2(=O)=O)cc1,1.3%
9,O=C(Cc1ccc([N+](=O)[O-])cc1)N1CCN(Cc2ccc3c(c2)OCO3)CC1,-45.5%
10,COc1ccc(CN2CCC(N(CCc3ccccc3)Cc3ccccc3)CC2)c(OC)c1.O=C(O)C(=O)O,-74.5%
11,CCc1nnc(NC(=O)CSc2nnnn2-c2cccc(C(=O)OC)c2)s1,8.39%
12,O=C(/C=C/c1ccc2c(c1)OCO2)Nc1nc(-c2ccc(F)cc2F)cs1,9.08%
13,Cc1cccc(NC(=O)CSc2nc3ccccc3nc2N2CCCCC2)c1,-36.5%
14,NS(=O)(=O)c1ccc(Nc2ccc3nonc3c2[N+](=O)[O-])cc1,9.07%
15,CCOC(=O)C1CCCN(c2c(N3CCOCC3)c(=O)c2=O)C1 (stereo not drawn),-0.407%
16,COCCn1c(SCC(=O)N2CCc3ccccc3C2)nc2ccccc2c1=O,-43.8%
17,O=C(c1ccc(Oc2ccc(Cl)cc2)c([N+](=O)[O-])c1)N1CCCC1,-63%
18,Cc1ccc(NC(=O)c2ccc(Cl)c(S(=O)(=O)N3CCCC3)c2)nc1,-8.97%
19,O=C(O)C1Cc2ccccc2-c2ccccc2C1,20.1%
20,Cc1ccc(S(=O)(=O)N/N=C/c2cccs2)cc1,9.65%

row,Structure (SMILES),"hERG current change (%, negative = inhibition) at 10uM"
1,COc1ccc(N2CCN(C(=S)NCc3ccccc3)CC2)cc1,15.3%
2,CN1CCCCc2c1nc1ccccc1c2N.O=C(O)c1cncc(Br)c1,-82.5%
3,CCCCN(C)Cc1c(C)[nH]c2c(Cl)cccc2c1=O,-38.7%
4,C=C(C)COc1ccc(-c2[nH]ncc2Oc2ccc(OC)cc2)c(O)c1,-14.9%
5,Cc1ccc(NC(=O)Cc2noc3ccccc23)c(C)c1,11.2%
6,O=C(C1CCN(S(=O)(=O)N2CCOCC2)CC1)N1CCOCC1,-6.69%
7,CC(C)n1nc(C(=O)Nc2ccc3c(c2)OCO3)c2ccccc2c1=O,11%
8,CC12CCC(=O)N1C(C(=O)OCc1c(Cl)cccc1Cl)CS2 (stereo not drawn),-4.54%
9,CSc1cccc(CN2CCC(Oc3cccc(C(=O)N4CCCC4)c3)CC2)c1,-44.4%
10,NC(=O)CC(NC(=O)c1ccc(Br)cc1)c1ccc(N2CCN(c3ccc(F)cc3)CC2)c([N+](=O)[O-])c1 (stereo not drawn),6.16%
11,Cc1c(CCC(=O)NCCCn2ccnc2)c(=O)oc2c(C)c3occ(C(C)(C)C)c3cc12,-67%
12,COCc1ccc([C@@H]2C[C@H]3CN(Cc4cccc(Cl)c4)C(=O)[C@]34CCCN24)o1,-31%
13,Cc1ccc(S(=O)(=O)N(CC(O)CN2CCOCC2)c2cccc([N+](=O)[O-])c2)cc1 (stereo not drawn),-34.5%
14,Cc1ccc(C(=O)N/C(=C\c2cccs2)C(=O)NCCc2ccccn2)cc1C,-1.92%
15,COc1ccc2oc(C(=O)OCc3nnc(-c4ccccc4)o3)c(C)c2c1,19.8%
16,O=C(CN1CCC(n2nnc3cc(F)ccc32)CC1)N1CCc2ccccc2C1,-58.1%
17,CC(=O)c1cnc(Oc2cc(Cl)ccc2Cl)nc1C,0.763%
18,Cn1cc(CN2CCN(CCO)CC2)c(-c2ccc(Oc3ccccc3)cc2)n1,-32.3%
19,CN1C(=O)c2cccc3c(Br)ccc(c23)C1=O,-16.2%
20,CC(=O)Nc1nc(C)c(Cc2ccccc2)c(=O)[nH]1,-1.04%
